{"source": "PubChem BioAssay AID686979", "about": "(National Center for Advancing Translational Sciences (NCATS), 2013)", "note": "Among all 420,000 compounds or so, about 50,000 (12%) were called active. Inconclusive results (about 26%) are left out. The entries come from a sample that favours actives as a whole. Values without a mark were called inactive. The call rests on the fitted dose curve; in most records, active means well fitted inhibition curve with a large enough effect; inconclusive means small, poorly fitted or top-dose-only effect; inactive means flat fitted curve, though single readings scatter. On the % scale 0 is the no-effect control and ±100 the full control effect; potency means the concentration at half of the fitted maximal effect."}
{"assay": "qHTS for Inhibitors of human tyrosyl-DNA phosphodiesterase 1 (TDP1): qHTS in cells in presence of CPT; further: nearly all actives have a fitted effect of over 55% in size", "settings": "chicken DT40 Tdp1-/-;hTDP1 cells + 20 nM CPT, ATP luminescence, 48 h; series mostly up to 46.2 µM; activity change, negative = growth inhibition: at the top concentration", "procedure,_shortened": "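Cell growth measured by CellTiter-Glo luminescence after a minimum 48 h, 37 C compound exposure with 20 nM CPT in Tdp1-knockout DT40 cells stably expressing hTDP1, seeded 400/well; qHTS titration format.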", "units": {"activity change, negative = growth inhibition": "%"}}
{"smiles": "CC(C)c1cc(CN2CCOCC2)cc(C(C)C)c1O", "activity change, negative = growth inhibition": 13.7}
{"smiles": "CCOc1ccc(-c2nc(N)ncc2-c2ccccc2OC)c(O)c1", "Potency": "20.6 µM (active)"}
{"smiles": "CC(C#N)OC(=O)c1cccnc1SCC(=O)Nc1ccc2c(c1)OCO2", "note": "(configuration not stated)", "activity change, negative = growth inhibition": 14.5}
{"smiles": "OCCCC1CCCCN1Cc1nc(Cc2ccccc2Cl)no1", "note": "(configuration not stated)", "activity change, negative = growth inhibition": -5.93}
{"smiles": "CCC(C)(C)NC(=O)CN(C(=O)C(=O)Nc1ccc2c(c1)OCCO2)C(C)(C)CC", "activity change, negative = growth inhibition": -19.8}
{"smiles": "Cc1cc(-c2ccc(C)c(S(=O)(=O)Nc3ccc(S(N)(=O)=O)cc3)c2)on1", "activity change, negative = growth inhibition": -3.34}
{"smiles": "Cc1ccc(CN(Cc2cccnc2)C(=S)Nc2cc(Cl)ccc2C)cc1", "Potency": "13 µM (active)"}
{"smiles": "O=C(Cc1ccc(Br)cc1)NCCc1ccccc1", "activity change, negative = growth inhibition": -16.5}
{"smiles": "Cn1cccc1/C=N/NC(=O)CNc1cccc2ccccc12", "activity change, negative = growth inhibition": 4.64}
{"smiles": "COc1cc(OC)cc(C(=O)N[C@H](C(=O)OCC(=O)NC(C)c2ccccc2)C(C)C)c1", "note": "(some centres not stated)", "activity change, negative = growth inhibition": -11.1}
{"smiles": "Cc1sc2ncnc(N3CCC(C(=O)Nc4nc5ccc(Cl)cc5s4)CC3)c2c1C", "Potency": "8.2 µM (active)"}
{"smiles": "CCSc1sc(CC)cc1C=O", "activity change, negative = growth inhibition": -12.7}
{"smiles": "O=C(N=C1SC2CS(=O)(=O)CC2N1c1ccccc1)c1ccccc1", "note": "(configuration not stated)", "activity change, negative = growth inhibition": 11.5}
{"smiles": "CCOC(=O)C1CCCN(C(=O)c2ccc(CS(=O)(=O)c3ccc(Br)cc3)o2)C1", "note": "(configuration not stated)", "activity change, negative = growth inhibition": -16.8}
{"smiles": "COc1ccc(N2CCN(C(=O)c3ccc(N4CCCCS4(=O)=O)cc3)CC2)cc1", "activity change, negative = growth inhibition": -17.5}
{"smiles": "CCn1cc(/C=C(\\NC(=O)c2cc(OC)c(OC)c(OC)c2)C(=O)N2CCN(C)CC2)c2ccccc21", "activity change, negative = growth inhibition": -20.7}
{"smiles": "Cc1ccc(S(=O)(=O)N2CCC(C)CC2)cc1C(=O)NCc1ccccn1", "activity change, negative = growth inhibition": -5.04}
{"smiles": "O=S(=O)(c1ccc(F)cc1)n1ccc(-c2cnc(-c3ccccc3)s2)n1", "activity change, negative = growth inhibition": -7.25}
{"smiles": "COc1ccc(CCNC(=O)Cn2c(=O)n(CC3CCCO3)c(=O)c3ccccc32)cc1OC", "note": "(configuration not stated)", "activity change, negative = growth inhibition": -1.14}
{"smiles": "CC1CCN(C(=O)COC(=O)c2cc(=O)[nH]c3ccccc23)CC1", "activity change, negative = growth inhibition": -12.6}
{"smiles": "O=C(NNC(=O)C(O)c1ccccc1)NC1CCCCC1", "note": "(configuration not stated)", "activity change, negative = growth inhibition": -10.7}
{"smiles": "COc1cc(NC(=O)Cn2c(=O)n(Cc3ccco3)c(=O)c3oc4ccccc4c32)cc(OC)c1", "activity change, negative = growth inhibition": -3.53}
{"smiles": "COc1cc(CNCc2ccc3c(c2)OCO3)c([N+](=O)[O-])cc1OC", "activity change, negative = growth inhibition": -5.01}
{"smiles": "CCc1ccnc(NS(=O)(=O)c2ccc3c(c2)OCCO3)c1", "activity change, negative = growth inhibition": 0.676}
{"smiles": "O=C(Nc1c2c(nc3ccccc13)CCCC2)c1ccccc1Br", "activity change, negative = growth inhibition": 0.399}
{"smiles": "CC(C)C(=O)Nc1ccc2c3c(cccc13)CC2", "activity change, negative = growth inhibition": -12.5}
{"smiles": "CC(OC(=O)CCC(=O)c1ccccc1)C(=O)Nc1ccc(F)cc1", "note": "(configuration not stated)", "activity change, negative = growth inhibition": -3.56}
{"smiles": "COC(=O)c1ccc(S(=O)(=O)N2CCc3ccccc3C2)cc1", "activity change, negative = growth inhibition": 3.02}
{"smiles": "COc1ccc(NC(=O)CSc2nnc(-c3nnn(-c4ccc(F)cc4)c3C)o2)cc1", "activity change, negative = growth inhibition": 0.559}
{"smiles": "O=C(Nn1c(-c2ccccc2)nc2ccccc2c1=O)c1ccc([N+](=O)[O-])cc1", "activity change, negative = growth inhibition": -5.8}
{"smiles": "Cc1ccc(Nc2ncnc3c2cnn3C)c(C)c1", "activity change, negative = growth inhibition": -27.3}
{"smiles": "Cc1cc(C)cc(NS(=O)(=O)c2ccc(-c3cc(C)no3)s2)c1", "Potency": "2.59 µM (active)"}
{"smiles": "Cc1ccc(C(=O)Nc2nc3ccc(Cl)cc3s2)o1", "activity change, negative = growth inhibition": -6.67}
{"smiles": "CCOc1ccccc1CNC(=O)c1ccc2c(c1)nc1n2CCC(C)C1", "note": "(configuration not stated)", "activity change, negative = growth inhibition": -1.2}
{"smiles": "COc1ccc(CCOC2OC(CO)C(OC(=O)/C=C/c3ccc(O)c(OC)c3)C(O[C@H]3O[C@@H](C)[C@H](O)[C@@H](O)[C@H]3O)C2O)cc1O", "note": "(some centres not stated)", "activity change, negative = growth inhibition": 8.7}
{"smiles": "c1ccc2cc(C3=NCCN3)ccc2c1", "activity change, negative = growth inhibition": 4.03}
{"smiles": "CCN(CC)C(=O)[C@H]1CC(CC(=O)NCc2ccco2)C(=O)N2CCc3c([nH]c4ccccc34)[C@]12C", "note": "(some centres not stated)", "activity change, negative = growth inhibition": -24.8}
{"smiles": "CCOC(=O)C[C@H]1c2ccc(C(F)(F)F)cc2S(=O)(=O)N1c1ccccc1", "activity change, negative = growth inhibition": -27.7}
{"smiles": "COc1cc(C(=S)NC2CCCCC2)ccc1O", "activity change, negative = growth inhibition": -6.73}
{"smiles": "COC(=O)/C(=C\\Nc1ccccc1)NC(=O)c1ccc(Cl)cc1Cl", "activity change, negative = growth inhibition": -12.4}
{"smiles": "COc1ccc(C(=O)OCC(=O)Nc2cc(C)on2)cc1F", "activity change, negative = growth inhibition": -15.2}
{"smiles": "COc1ccc(C(=O)NCc2cn3ccccc3n2)cc1", "activity change, negative = growth inhibition": -7.24}
{"smiles": "COc1ccc(CN2CCC(C)(Oc3cccc(F)c3)C2)c2ccccc12", "note": "(configuration not stated)", "Potency": "23.1 µM (active)"}
{"smiles": "CC(=O)Nc1ccc(S(=O)(=O)N2CCSCC2)cc1", "activity change, negative = growth inhibition": -3.56}
{"smiles": "Cc1cc[n+](C2CCCCC2)cc1", "Potency": "15.8 µM (active)"}
{"smiles": "CN1CCN2c3ccccc3Cc3ccccc3[C@@H]2C1", "Potency": "13.3 µM (active)"}
{"smiles": "CCOc1ccc(CCNC(=O)c2ccc3c(c2)sc2nc(-c4ccc(F)cc4)cn23)cc1OCC", "Potency": "7.31 µM (active)"}
{"smiles": "CCCCN(CC)CCCNC(=O)c1nn(C)c2c1CS(=O)(=O)c1ccccc1-2", "activity change, negative = growth inhibition": 5.5}
{"smiles": "COc1ccc(OC)c(C(c2nnnn2C(C)(C)C)N2CCc3ccccc3C2)c1", "note": "(configuration not stated)", "Potency": "20.6 µM (active)"}
{"smiles": "CC(=O)Nc1ccc(S(=O)(=O)NCCC(=O)N2CCN(c3ccccc3Cl)CC2)cc1", "Potency": "20.6 µM (active)"}
{"smiles": "COC(=O)c1ccccc1NC(=O)Cn1c(=O)n(-c2cccc(C(F)(F)F)c2)c(=O)c2c(C)c(C)sc21", "activity change, negative = growth inhibition": -13.6}
{"smiles": "CCOc1ccc(NC(=O)c2ccc(NC(=O)C3CCCO3)cc2)cc1", "note": "(configuration not stated)", "activity change, negative = growth inhibition": 0.978}
